Several values for one entry are separate records, joined by “and”; a condition that tells them apart may be missing. Identical values can stand only once. Results filed as inconclusive are left out. Activity calls are given as the source filed them. Calls follow the shape of the dose curve; as a rule, active = well fitted inhibition curve with a large enough effect; inconclusive = small, poorly fitted or top-dose-only effect; inactive = flat fitted curve, though single readings scatter. *1 amine or outer side, *2 acyl side, *3 side chain or, on linkers, in order; H or OH if unused. Where a SMILES comes first, the peptide text is derived from it. Bridges are numbered along the chain shown (N, C = ends). [ ]: non-standard residue; d: D form. X6 = O=C(CCC[*:2])[*:1]; 2Abz = Nc1ccccc1C(=O)O
experiment: P-glycoprotein substrates identified in KB-8-5-11 adenocarcinoma cell line, qHTS therapeutic library screen (AID 1346987); conditions: KB-8-5-11 (P-gp overexpressing) viability, CellTiter-Glo, 72 h; series mostly up to 44.5 µM; activity change, negative = cytotoxicity: at the top concentration; also: nearly all actives have a fitted effect of over 65% in size
Procedure, shortened: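 Luminescence from CellTiter-Glo, read 5 min after addition, quantified survival of KB-8-5-11 (P-gp-overexpressing) cells exposed to compounds for 72 h. AC50 was derived from concentration-response curves.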
% is scaled to controls: 0 for no effect and ±100 for the full control effect; potency is read from the fitted curve at half-maximal effect.

| Compound | outcome | Potency | activity change, negative = cytotoxicity |
| --- | --- | --- | --- |
| CCNC(=O)CCC/C=C\C[C@@H]1[C@@H](/C=C/C(O)CCc2ccccc2)[C@@H](O)C[C@@H]1O (stereo partly drawn) | inactive |  |  |
| CCC(=O)NS(=O)(=O)c1ccc(-c2c(-c3ccccc3)noc2C)cc1 |  | inactive |  |
| C[C@H]1CC[C@@]2(OC1)O[C@H]1CC3C4CC=C5C[C@H](O)C[C@@H](O[C@@H]6O[C@@H](C)[C@H](O)[C@@H](O)[C@H]6O[C@@H]6O[C@@H](C)[C@H](O)[C@@H](O)[C@H]6O)[C@]5(C)C4CC[C@]3(C)[C@H]1[C@@H]2C (stereo partly drawn) |  |  | 3.3% [at 17.3 µM] (inactive) |
| CCCCCCCC/C=C\CCCCCCCC(=O)O |  |  | -2.14% (inactive) |
| CC1OC(OC2C(CO)OC(OCC3OC(OC(=O)C45CCC(C)(C)CC4C4=CCC6C7(C)CCC(OC8OC(C(=O)O)C(O)C(OC9OC(CO)C(O)C(O)C9O)C8O)C(C)(C)C7CCC6(C)C4(C)CC5)C(O)C(O)C3O)C(O)C2O)C(O)C(O)C1O (stereo not drawn) | inactive [at 9.29 µM] |  |  |
| CC1NC(=O)C(Cc2c[nH]c3ccccc23)NC1=O (stereo not drawn) | inactive |  |  |
| CCC(C)C1NC(=O)C2CCCN2C(=O)C(C(C)C)NC(=O)c2ccccc2NC(=O)C(Cc2ccc(O)cc2)NC(=O)C(C)NC(=O)C(C(C)O)NC1=O (stereo not drawn) (cyclo([2Abz]VPITAY); configuration not given here) | inactive [at 17.3 µM] |  |  |
| C=C1CC[C@@H]2[C@](C)(CO)[C@H](O)CC[C@@]2(C)[C@@H]1C/C=C1/C(=O)OC[C@H]1O |  |  | -31% (inactive) |
| CNC(=O)COC(=O)NCCC1CCN(c2cccc(C)n2)CC1 |  |  | 3.94% (inactive) |
| CC(=O)c1cnc2ccc(-c3cc(Cl)c(O)c(Cl)c3)nc2c1NC1CCC(CN(C)C)CC1 (stereo not drawn) |  | 119 nM (active) and 23.1 nM (active) |  |
| C/C=C1\[C@H](O[C@@H]2O[C@H](CO)[C@@H](O)[C@H](O)[C@H]2O)OC=C(C(=O)OC)[C@H]1CC(=O)OC | inactive [at 17.3 µM] |  |  |
| COC(=O)[C@H](OC(C)=O)[C@H]1C(C)(C)C(=O)[C@H]2CC3=C4CC(=O)O[C@@H](c5ccoc5)[C@]4(C)CCC3[C@@]1(C)C2=O (stereo partly drawn) |  |  | 4.12% [at 17.3 µM] (inactive) |
| CC[C@H](C)[C@@H]1NC(=O)[C@H](Cc2ccc(OC)cc2)NC(=O)CCCSC[C@@H](C(=O)N2CCC[C@H]2C(=O)N[C@@H](CC(C)C)C(=O)NCC(N)=O)NC(=O)[C@H](CC(N)=O)NC(=O)[C@H](CCC(N)=O)NC1=O (Y(Me)IQNCPLG-NH2; linker N-5 via X6) | inactive |  |  |
| O=C(O)CCC(=O)C(=O)O |  |  | 7.84% (inactive) |
| CC1OC(OC2C(O)C(C(=O)O)OC(OC3CCC4(C)C(CCC5(C)C4C=CC4=C6CC(C)(C)CC(O)C6(C)CCC45C)C3(C)C)C2OC2OCC(O)C(O)C2O)C(O)C(O)C1O (stereo not drawn) | inactive [at 9.29 µM] |  |  |
| C=C1[C@@H]2[C@H]3OC(=O)C(=C)[C@@H]3CC[C@@](C)(O)[C@@H]2C[C@@H]1O[C@@H]1O[C@H](CO)[C@@H](O)[C@H](O)[C@H]1O | inactive [at 17.3 µM] |  |  |
| COc1cc(/C=C/C(=O)O[C@H]2[C@H](O)[C@@H](CO)O[C@@]2(CO)O[C@H]2O[C@H](COC(=O)c3ccc(O)cc3)[C@@H](O)[C@H](O)[C@H]2O)cc(OC)c1OC | inactive [at 17.3 µM] |  |  |
| CC1=CC(=O)CC(C)(C)C1CCC(C)OC1OC(COC(=O)c2cc(O)c(O)c(O)c2)C(O)C(O)C1O (stereo not drawn) |  |  | 1.57% [at 17.3 µM] (inactive) |
| COC1(CC(C)C)NC(=O)C(O)(Cc2ccccc2)NC1=O (stereo not drawn) | inactive |  |  |

| Compound | outcome | Potency | activity change, negative = cytotoxicity |
| --- | --- | --- | --- |
| CC(=O)c1c(O)cc2cccc3c2c1CC(C)(O)O3 (stereo not drawn) |  |  | 3.9% (inactive) |
| CC1[C@@H](O)[C@@H](O)C2[C@]3(C)C(C[C@H]4OC(=O)[C@H](O)[C@]1(O)[C@@]24C)C(C)(O)C[C@H](O)[C@H]3O (stereo partly drawn) | inactive [at 17.3 µM] |  |  |
| Cc1ccc2c(c1)C=Cc1cc(C)ccc1C2c1cn(Cc2ccc(C(=O)Nc3nn[nH]n3)o2)c(=O)[nH]c1=S |  |  | 6.07% (inactive) |
| O=C(OCc1cccc(O)c1O[C@@H]1O[C@H](CO)[C@@H](O)[C@H](O)[C@H]1O)C1(O)C(=O)C2C=CC1C1C=CC(=O)C(O)(C(=O)OCc3cccc(O)c3O[C@@H]3O[C@H](CO)[C@@H](O)[C@H](O)[C@H]3O)C21 (stereo partly drawn) | inactive [at 9.29 µM] |  |  |
| CC[C@H]1OC(=O)[C@H](C)[C@@H](OC2C[C@@](C)(OC)[C@@H](O)[C@H](C)O2)[C@H](C)[C@@H](OC2O[C@H](C)C[C@H](NC)[C@H]2O)[C@](C)(O)C[C@@H](C)CN(C)[C@H](C)[C@@H](O)[C@]1(C)O (stereo partly drawn) |  |  | 2.19% (inactive) |
| O=C(O)CCc1cccc(O[C@@H]2O[C@H](CO)[C@@H](O)[C@H](O)[C@H]2O)c1O | inactive |  |  |
| CC(=O)NCCCCn1c2c(c3ccccc31)C(=O)NCC2 | inactive |  |  |
| C=C[C@](C)(CC/C=C(\C)C(=O)O)O[C@@H]1OC[C@H](O)[C@H](O)[C@H]1O | inactive |  |  |
| CCC(C)(O)C(O)C(=O)OCc1ccc(O[C@@H]2O[C@H](CO)[C@@H](O)[C@H](O)[C@H]2O)c(OC)c1 (stereo partly drawn) |  |  | 2.32% [at 17.3 µM] (inactive) |
| CCOc1nc2cccc(C(=O)OCc3oc(=O)oc3C)c2n1Cc1ccc(-c2ccccc2-c2noc(O)n2)cc1 |  |  | 3.72% (inactive) |
| CC(/C=C/C1(O)C(C)CC(O)CC1(C)C)OC1OC(CO)C(O)C(O)C1O (stereo not drawn) |  |  | 0.557% (inactive) |
| CC(C)=CCC/C(C)=C/CC/C(C)=C/CC[C@]1(C)CCc2cc(O)cc(C)c2O1 |  |  | 6.24% [at 17.3 µM] (inactive) |
| COc1ccc(C[C@H](N)C(=O)N[C@H]2[C@@H](O)[C@H](n3cnc4c(N(C)C)ncnc43)O[C@@H]2CO)cc1 |  |  | -6.91% (inactive) |
| O=C(O)c1cc(O)c2c(c1)[O][Bi][O]2 |  |  | -8.89% (inactive) |
| C=C(C(=O)OC)C1CCC2(C)C(O[C@@H]3O[C@H](CO)[C@@H](O)[C@H](O)[C@H]3O)CC(=O)C(C)C2C1O (stereo partly drawn) |  |  | 0.216% [at 17.3 µM] (inactive) |
| C[C@@H]1O[C@@H](O[C@@H]2[C@@H](O)[C@H](O[C@@H]3[C@@H](O)[C@@H](O)[C@H](O[C@H]4[C@H](OC(=O)[C@]56CCC(C)(C)C[C@H]5C5=CCC7[C@@]8(C)C[C@H](O)[C@H](O[C@@H]9O[C@H](C(=O)O)[C@@H](O)[C@H](O)[C@H]9O)[C@@](C)(CO)C8[C@H](O)C[C@@]7(C)[C@]5(C)CC6)OC[C@H](O)[C@@H]4O)O[C@H]3C)OC[C@H]2O)[C@H](O)[C@H](O)[C@H]1O (stereo partly drawn) | inactive [at 9.29 µM] |  |  |
| C[C@]12O[C@H](C[C@]1(O)CO)n1c3ccccc3c3c4c(c5c6ccccc6n2c5c31)CNC4=O |  | 4.61 µM (active) |  |
| CC(C(=O)O)c1ccc(N2Cc3ccccc3C2=O)cc1 (stereo not drawn) |  |  | -27% (inactive) |
| CC1(C)CCC(C)(C)c2cc([C@@H](O)C(=O)Nc3ccc(C(=O)O)cc3F)ccc21 | inactive |  |  |
